# Compounds without any hit were thinned out: in the full panel of roughly 83,000, 20% have a hit.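 Treatment: one concentration, 48 hours, 96-well format. Scoring: percent growth, with anything below 10 considered active.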 Unmarked numbers belong to inactive results. Active and inactive are the calls of the source.
# Experiments:
# Experiment in all cases: NCI-60 one-dose screen, 48 h (100 = growth as untreated, 0 = no growth, -100 = all killed)
# Conditions in all cases: 10 µM unless noted
# HCT-15 colon = tested on: HCT-15 colon
# HT29 colon = tested on: HT29 colon
# SNB-75 CNS = tested on: SNB-75 CNS
# SNB-19 CNS = tested on: SNB-19 CNS
# U251 CNS = tested on: U251 CNS
# PC-3 prostate = tested on: PC-3 prostate
# SK-MEL-5 melanoma = tested on: SK-MEL-5 melanoma
# UACC-62 melanoma = tested on: UACC-62 melanoma
# LOX IMVI melanoma = tested on: LOX IMVI melanoma
# SK-MEL-28 melanoma = tested on: SK-MEL-28 melanoma
# SK-MEL-2 melanoma = tested on: SK-MEL-2 melanoma
# EKVX NSCLC = tested on: EKVX NSCLC
# SN12C renal = tested on: SN12C renal
# UO-31 renal = tested on: UO-31 renal
# TK-10 renal = tested on: TK-10 renal
# ACHN renal = tested on: ACHN renal
# CAKI-1 renal = tested on: CAKI-1 renal
# CCRF-CEM leukemia = tested on: CCRF-CEM leukemia
# MOLT-4 leukemia = tested on: MOLT-4 leukemia
# A498 renal = tested on: A498 renal
SMILES,growth (HCT-15 colon),growth (HT29 colon),growth (SNB-75 CNS),growth (SNB-19 CNS),growth (U251 CNS),growth (PC-3 prostate),growth (SK-MEL-5 melanoma),growth (UACC-62 melanoma),growth (LOX IMVI melanoma),growth (SK-MEL-28 melanoma),growth (SK-MEL-2 melanoma),growth (EKVX NSCLC),growth (SN12C renal),growth (UO-31 renal),growth (TK-10 renal),growth (ACHN renal),growth (CAKI-1 renal),growth (CCRF-CEM leukemia),growth (MOLT-4 leukemia),growth (A498 renal)
CCCCCCCCCCCCCCn1c2ccccc2c2c3c(c4c5cc(OC)ccc5oc4c21)C(=O)NC3=O,94.9%,103%,81.4%,105%,99.8%,107%,102%,101%,103%,107%,113%,105%,101%,88.5%,109%,103%,93.2%,103%,123%,–
c1ccc2cc(Cn3c(-c4ccc5ccccc5c4)[n+](Cc4ccc5ccccc5c4)c4ccccc43)ccc2c1,-74.6% (active),-71.7% (active),-69.5% (active),-76.4% (active),-78.6% (active),-57.8% (active),-97.2% (active),-87.8% (active),-98.8% (active),-55.3% (active),-67.7% (active),-11.7% (active),-88.2% (active),-77.1% (active),–,-51.5% (active),-67.3% (active),-4.24% (active),-35.4% (active),-64% (active)
CCCN1CCN(c2ccc3nc(-c4ccc5nc(-c6ccc(C(F)(F)F)cc6)[nH]c5c4)[nH]c3c2)CC1,-55.1% (active),-44% (active),32.5%,-93.8% (active),-82.2% (active),-68% (active),37.2%,72.9%,-92.9% (active),-94.6% (active),7.45% (active),-34.3% (active),-69.2% (active),79.7%,-13% (active),-99.9% (active),59%,-21.1% (active),-38.6% (active),–
COc1cc(-c2nc(SC(C)C)nc(Nc3cccc(C)c3)c2C#N)cc(OC)c1OC,103%,98.7%,109%,103%,106%,98.6%,102%,95.2%,97.2%,107%,118%,109%,102%,84.8%,–,103%,94.5%,104%,93.5%,102%
COc1ccc(/C=C(\C#N)c2ccc(OC)cc2)cc1,66.2%,35.6%,76%,80.5%,48.8%,73.7%,32%,54.5%,48.3%,80.6%,54.4%,92.2%,67.5%,–,76.7%,88.3%,64.7%,55.6%,56.9%,46.6%
O=C1c2c(c3c4cc(Br)ccc4[nH]c3c3ccc4ccccc4c23)C(=O)N1O,85.4%,30%,79.8%,85.1%,68.5%,79%,96.7%,59.9%,67.8%,106%,106%,87.3%,92.2%,101%,117%,73.3%,69.6%,54.1%,68.5%,–
O=S(=O)(Nc1ccc(Cl)c(Cl)c1)c1ccc(-c2cnc(C3CC3)o2)cc1,23.9%,10.2%,-3.4% (active),30.9%,22.1%,14.2%,25%,26.8%,45.6%,58.3%,37.4%,33.8%,41.2%,44%,51.3%,45.1%,35.9%,18.9%,32.4%,–
COc1cc2cc(Oc3ccc(NC(=O)Nc4ccc(Cl)c(C(F)(F)F)c4)cc3)c(C)nc2cc1OCCN1CCCCC1,-81.8% (active),-68% (active),-57.9% (active),-51.7% (active),-76.4% (active),-55.3% (active),-76.1% (active),72.6%,-97.1% (active),-86% (active),95.3%,15.8%,-84.7% (active),-90.1% (active),–,-100% (active),15.4%,3.86% (active),-37.2% (active),64.2%
Nc1nc(-c2ccnc(Cl)c2)nn1-c1nc2ccccc2s1,101%,112%,103%,98.9%,107%,102%,106%,97%,102%,104%,108%,96.5%,101%,87%,–,96.9%,95%,101%,–,96.2%
CCN(CC)c1ccc(/C=C(\C#N)c2cc3ccccc3[nH]2)cc1,29.7%,13.7%,55.2%,72.9%,41.7%,77%,52.1%,64%,29.7%,67.1%,43.3%,71.5%,69.4%,81.1%,–,70.7%,41.6%,50.9%,37.8%,52.7%
c1ccc2cc(-c3n(Cc4ccc5ccccc5n4)c4ccccc4[n+]3Cc3ccc4ccccc4n3)ccc2c1,18.8%,-31.7% (active),-32.8% (active),6.22% (active),-7.46% (active),0.461% (active),-96% (active),-60.6% (active),-85.8% (active),-24.2% (active),-42.9% (active),4.21% (active),0.451% (active),-14.3% (active),–,7.63% (active),-47.6% (active),8.55% (active),-32.8% (active),-22.3% (active)
Cc1c(C(=O)Nc2nc(-c3ccccc3)cs2)nnn1-c1ccccc1Br,29.5% [50 µM],16.3% [50 µM],67.8% [50 µM],61.1% [50 µM],50.8% [50 µM],44.8% [50 µM],-68.6% [50 µM] (active),39.4% [50 µM],12% [50 µM],44.5% [50 µM],40.1% [50 µM],30.7% [50 µM],50.9% [50 µM],41.7% [50 µM],–,41.9% [50 µM],33.7% [50 µM],41.1% [50 µM],17% [50 µM],50.5% [50 µM]
O=c1c2c(=NCCN3CCCC3)cc3c(=O)n(CCCN4CCOCC4)c(=O)c4c(-c5ccc(CN6CCCC6)cc5)cc(c(O)n1CCCN1CCOCC1)c2c4-3,-30% (active),-23.4% (active),-83.5% (active),-9.24% (active),-19.4% (active),-47.2% (active),-44.6% (active),-73.2% (active),-78.2% (active),-67.8% (active),-40.8% (active),-37% (active),-25.5% (active),-6.74% (active),–,-4.38% (active),0.0079% (active),-4.42% (active),0.115% (active),-85% (active)
N#Cc1c(-c2cccc(F)c2)cc(-c2ccc(Br)s2)[nH]c1=O,27.2%,118%,61.2%,78.4%,56.2%,78.2%,68.8%,57.9%,61.7%,71.3%,60%,89.3%,92.4%,74.1%,108%,91.9%,49.8%,90.7%,82.6%,–
COc1cc(Cn2cc(F)c(=O)[nH]c2=O)cc(OC)c1,103% [50 µM],110% [50 µM],91.2% [50 µM],101% [50 µM],106% [50 µM],101% [50 µM],103% [50 µM],97.5% [50 µM],86.2% [50 µM],109% [50 µM],114% [50 µM],98.6% [50 µM],98.9% [50 µM],75.3% [50 µM],–,101% [50 µM],92.9% [50 µM],103% [50 µM],103% [50 µM],98.2% [50 µM]
N#C/C(=C\c1ccc[nH]1)c1cc2ccccc2[nH]1,50.2%,80.2%,62.2%,78.5%,69.7%,58%,57.2%,67.8%,75.2%,98.5%,65.9%,37.4%,72.3%,55%,–,69.7%,52.4%,52%,62.9%,69.2%

# — PubChem BioAssay (NCI)
